Measurements published in PubChem BioAssay AID1159580 (chemical genetic matrix, 2015).
About 2,000 (36%) of roughly 5,500 compounds were called active. Inconclusive results (about 18%) are left out. No stated cut-off is given here; in the data, active means normalized growth mostly below about 0.91 (no sharp cut-off); inconclusive means no clear call, values can overlap the other calls; inactive means mostly above about 0.92. Some of the results follow.

Assay: chemical genetic growth profiling, strain panel (AID 1159580);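 further: tested at 20 µM; growth read once vehicle control cultures reached saturation at 30 °C; 1 = growth at the plate median or of vehicle wells; lower values mean less growth of the strain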
Conditions: S. cerevisiae deletion strains, growth OD
[1] = locus YHR030C, strain SLT2, active compounds read low
[2] = locus YJL095W, strain BCK1, active compounds read low

Measured: normalized growth

COc1cc2oc3cc(OC)c(OC)c(CC=C(C)C)c3c(=O)c2c(O)c1CC=C(C)C
inactive: [1] 0.981 | locus YHR079C, strain IRE1, active compounds read low 0.988 | [2] 0.971 | locus YJR066W, strain TOR1, active compounds read low 0.934 | locus YLR113W, strain HOG1, active compounds read low 0.958 | locus YNL183C, strain NPR1, active compounds read low 0.919 | locus YOR231W, strain MKK1, active compounds read low 0.981 | locus YPL256C, strain CLN2, active compounds read low 0.992

Cc1cc(=O)c2c(O)cc(O)c(C)c2o1
active: locus YDR137W, strain rgp1, active compounds read low 0.504 | locus YDR195W, strain ref2 1.34 [resistant] | locus YDR335W, strain msn5, active compounds read low 0.897 | locus YER155C, strain BEM2 (second series), active compounds read low 0.808 | locus YHR142W, strain chs7, active compounds read low 0.869 | locus YLR262C, strain YPT6 (second series), active compounds read low 0.507 | locus YLR320W, strain mms22, active compounds read low 0.853 | locus YOR270C, strain vph1, active compounds read low 0.729 | locus YPL051W, strain arl3, active compounds read low 0.859
inactive: locus YAL021C, strain ccr4, active compounds read low 0.976 | locus YAL026C, strain drs2, active compounds read low 0.926 | locus YAL030W, strain snc1, active compounds read low 0.954 | locus YBL061C, strain skt5, active compounds read low 0.951 | locus YBR009C, strain hhf1, active compounds read low 0.953 | locus YBR021W, strain FUR4, active compounds read low 0.995 | locus YBR023C, strain chs3, active compounds read low 0.936 | locus YBR171W, strain sec66, active compounds read low 0.921 | locus YBR229C, strain ROT2, active compounds read low 0.987 | locus YBR231C, strain swc5, active compounds read low 0.924 | locus YBR279W, strain paf1, active compounds read low 0.946 | locus YCL011C, strain gbp2, active compounds read low 0.951 | locus YCL016C, strain dcc1, active compounds read low 0.937 | locus YCL029C, strain bik1, active compounds read low 0.994 | locus YCL061C, strain MRC1, active compounds read low 0.938 | locus YCL069W, strain vba3, active compounds read low 0.982 | locus YCR088W, strain abp1, active compounds read low 0.965 | locus YDL005C, strain med2, active compounds read low 0.963 | locus YDL035C, strain GPR1, active compounds read low 1.02 | locus YDL040C, strain nat1, active compounds read low 0.979 | locus YDL074C, strain BRE1, active compounds read low 1.02 | locus YDL101C, strain DUN1, active compounds read low 0.975 | locus YDL134C, strain PPH21, active compounds read low 0.996 | locus YDL185W, strain tfp1, active compounds read low 0.962 | locus YDL192W, strain arf1, active compounds read low 0.988 | locus YDR001C, strain nth1, active compounds read low 0.959 | locus YDR069C, strain doa4, active compounds read low 0.962 | locus YDR101C, strain arx1, active compounds read low 1.01 | locus YDR159W, strain sac3, active compounds read low 0.907 | locus YDR162C, strain NBP2, active compounds read low 1.03 | locus YDR297W, strain sur2, active compounds read low 0.966 | locus YDR318W, strain mcm21, active compounds read low 0.988 | locus YDR334W, strain swr1, active compounds read low 0.951 | locus YDR388W, active compounds read low 0.98 | locus YDR392W, strain spt3, active compounds read low 0.753 | locus YDR502C, strain sam2, active compounds read low 0.977 | locus YEL003W, strain gim4, active compounds read low 0.95 | locus YEL037C, strain rad23, active compounds read low 0.961 | locus YEL061C, strain CIN8 (second series), active compounds read low 0.943 | locus YEL061C, strain CIN8, active compounds read low 0.993 | locus YER015W, strain faa2, active compounds read low 0.95 | locus YER016W, strain bim1, active compounds read low 0.937 | locus YER110C, active compounds read low 0.968 | locus YER111C, strain swi4, active compounds read low 0.934 | locus YER155C, strain BEM2, active compounds read low 0.987 | locus YER167W, strain BCK2, active compounds read low 1 | locus YFR010W, strain ubp6, active compounds read low 0.942 | locus YGL078C, strain dbp3, active compounds read low 0.965 | locus YGL086W, strain mad1, active compounds read low 1 | locus YGL167C, strain pmr1, active compounds read low 0.936 | locus YGL173C, strain kem1, active compounds read low 0.946 | locus YGL227W, strain vid30, active compounds read low 0.957 | locus YGL240W, strain doc1, active compounds read low 0.931 | locus YGL248W, strain PDE1, active compounds read low 0.995 | locus YGL253W, strain hxk2, active compounds read low 0.962 | locus YGR078C, strain PAC10, active compounds read low 0.985 | locus YGR135W, strain pre9, active compounds read low 0.965 | locus YGR229C, strain SMI1, active compounds read low 1.01 | locus YGR252W, strain gcn5, active compounds read low 1.03 | locus YHR013C, strain ard1, active compounds read low 1.05 | locus YHR027C, strain rpn1, active compounds read low 0.964 | [1] 0.996 | locus YHR079C, strain IRE1 (second series), active compounds read low 0.988 | locus YHR094C, strain hxt1, active compounds read low 0.983 | locus YHR129C, strain ARP1, active compounds read low 0.985 | locus YHR200W, strain rpn10, active compounds read low 0.96 | locus YIL066C, strain RNR3, active compounds read low 0.991 | locus YIL073C, strain SPO22, active compounds read low 0.967 | locus YIL125W, strain kgd1, active compounds read low 1 | locus YIR030C, strain dcg1, active compounds read low 0.973 | locus YJL092W, strain hpr5, active compounds read low 0.964 | locus YJL095W, strain BCK1 (second series), active compounds read low 0.962 | [2] 0.962 | locus YJL115W, strain asf1, active compounds read low 0.971 | locus YJL129C, strain trk1, active compounds read low 0.901 | locus YJL134W, strain LCB3, active compounds read low 0.989 | locus YJL154C, strain vps35, active compounds read low 0.977 | locus YJL164C, strain tpk1, active compounds read low 0.946 | locus YJL166W, strain qcr8, active compounds read low 0.956 | locus YJL168C, strain set2, active compounds read low 0.976 | locus YJL187C, strain SWE1 (second series), active compounds read low 0.97 | locus YJL187C, strain SWE1, active compounds read low 0.935 | locus YJR043C, strain POL32, active compounds read low 1.05 | locus YKL009W, strain mrt4, active compounds read low 0.954 | locus YKL068W, active compounds read low 0.985 | locus YKL085W, strain MDH1 (second series), active compounds read low 0.984 | locus YKL085W, strain MDH1, active compounds read low 0.984 | locus YKL160W, strain elf1, active compounds read low 0.908 | locus YKL190W, strain CNB1, active compounds read low 0.993 | locus YKR001C, strain vps1, active compounds read low 0.949 | locus YKR026C, strain gcn3, active compounds read low 0.96 | locus YKR091W, strain srl3, active compounds read low 0.96 | locus YLL001W, strain dnm1, active compounds read low 0.944 | locus YLL026W, active compounds read low 0.962 | locus YLL041C, strain sdh2, active compounds read low 0.971 | locus YLR027C, strain aat2, active compounds read low 0.962 | locus YLR039C, strain RIC1, active compounds read low 0.919 | locus YLR058C, strain SHM2, active compounds read low 0.982 | locus YLR102C, strain apc9, active compounds read low 0.982 | locus YLR221C, strain rsa3, active compounds read low 0.977 | locus YLR258W, strain gsy2, active compounds read low 0.965 | locus YLR268W, strain sec22, active compounds read low 1 | locus YLR330W, strain CHS5, active compounds read low 0.993 | locus YLR342W, strain FKS1, active compounds read low 0.962 | locus YLR357W, strain rsc2, active compounds read low 1 | locus YLR370C, strain arc18, active compounds read low 0.971 | locus YLR371W, strain rom2, active compounds read low 0.983 | locus YLR384C, strain iki3, active compounds read low 0.942 | locus YLR418C, strain cdc73, active compounds read low 0.925 | locus YML016C, strain PPZ1, active compounds read low 0.982 | locus YML032C, strain rad52, active compounds read low 0.987 | locus YML120C, strain ndi1, active compounds read low 0.949 | locus YML124C, strain tub3, active compounds read low 0.98 | locus YMR058W, strain fet3, active compounds read low 0.928 | locus YMR078C, strain ctf18, active compounds read low 0.989 | locus YMR125W, strain sto1, active compounds read low 0.951 | locus YMR129W, active compounds read low 0.958 | locus YMR205C, strain PFK2, active compounds read low 0.896 | locus YMR223W, strain ubp8, active compounds read low 0.97 | locus YMR231W, strain pep5, active compounds read low 0.933 | locus YMR263W, strain SAP30, active compounds read low 0.965 | locus YMR307W, strain GAS1, active compounds read low 1.05 | locus YNL067W, strain RPL9B, active compounds read low 0.978 | locus YNL071W, strain lat1, active compounds read low 0.938 | locus YNL209W, strain ssb2, active compounds read low 0.96 | locus YNL233W, strain BNI4, active compounds read low 0.941 | locus YNL248C, strain rpa49, active compounds read low 0.929 | locus YNL250W, strain rad50, active compounds read low 0.976 | locus YNL271C, strain bni1, active compounds read low 0.982 | locus YNL298W, strain CLA4, active compounds read low 0.983 | locus YNL307C, strain MCK1, active compounds read low 0.956 | locus YNL322C, strain KRE1 (second series), active compounds read low 0.971 | locus YNL322C, strain KRE1, active compounds read low 1.01 | locus YNR049C, strain mso1, active compounds read low 0.969 | locus YNR052C, strain pop2, active compounds read low 0.978 | locus YOL006C, strain TOP1, active compounds read low 1.09 | locus YOL012C, strain htz1 0.94 | locus YOL147C, strain pex11, active compounds read low 0.99 | locus YOR001W, strain rrp6, active compounds read low 0.909 | locus YOR061W, strain CKA2, active compounds read low 1.02 | locus YOR069W, strain VPS5, active compounds read low 0.98 | locus YOR070C, strain gyp1, active compounds read low 0.961 | locus YOR080W, strain dia2, active compounds read low 0.972 | locus YOR083W, strain WHI5, active compounds read low 0.919 | locus YOR106W, strain vam3, active compounds read low 0.869 | locus YOR136W, strain idh2, active compounds read low 0.981 | locus YOR144C, strain elg1, active compounds read low 0.982 | locus YOR184W, strain ser1, active compounds read low 1.04 | locus YOR265W, strain rbl2, active compounds read low 0.964 | locus YOR290C, strain snf2, active compounds read low 0.898 | locus YOR316C, strain cot1, active compounds read low 0.969 | locus YPL078C, strain atp4, active compounds read low 0.942 | locus YPL106C, strain sse1, active compounds read low 0.942 | locus YPL240C, strain hsp82, active compounds read low 0.959 | locus YPL241C, strain CIN2, active compounds read low 0.998 | locus YPR119W, strain clb2, active compounds read low 0.995 | locus YPR141C, strain kar3, active compounds read low 0.987 | locus YPR163C, strain tif3, active compounds read low 0.992 | locus YPR167C, strain met16, active compounds read low 0.979 | strain wtn01, active compounds read low 1.01
